Laboratory results as given in ChEMBL document CHEMBL3988442, “University of Dundee, Small-Polar-MMV Screening Library” (2021).
Several values for one entry are separate records, joined by “and”; a condition that tells them apart may be missing. Equal values may be shown once. The campaign covered roughly 34,000 compounds. About 290 (0.85%) showed an effect of 50% or more. For the sample, strong results were picked, then their nearest neighbours and some compounds at random.

Tested on: Plasmodium falciparum
Test: Plasmodium falciparum sporozoite viability assay
Type: functional, organism-based
Design: scale not given: in the data most compounds retested in dose-response had high values

SMILES	Percent Effect (10 mM as filed; unlikely as a test dose)	Percent Effect [%]
O=C(O)C(F)(F)F.O=C(O)C(F)(F)F.c1ccc(NCc2cnc3n2CCN(CC2CCOC2)CC3)nc1 (stereo not drawn)	–	-7.491
Cc1cccc2sc(NC(=O)CN3CCCC4(CC3)CNC(=O)O4)nc12 (stereo not drawn)	74.6% and 74.31%	–
Cc1c(F)cc(C(=O)O)cc1S(=O)(=O)Nc1ccc2c(c1)OCCO2	59.81% and 58.05% and 66.51%	–
CCC(=O)N1CCC(c2ncc(C(=O)Nc3ccccc3)c(C)n2)C1 (stereo not drawn)	–	8.085
Cc1cn2c(n1)CCC(NC(=O)c1[nH]ncc1Br)C2 (stereo not drawn)	–	-6.244
CC1=Nc2c(c(=O)[nH]n2C2CCCC2)C(c2ccc(C(=O)O)cc2)S1 (stereo not drawn)	–	-7.784
Cc1ccc(-c2cccc(CC3(C(=O)O)CCOCC3)c2)c(C)c1	–	-5.038
CC(=O)N1CCCC(C(=O)c2cnn(-c3ccc(F)cc3)c2N)C1 (stereo not drawn)	27.98% and 70.48% and 45.02%	–
COc1ccc(C2CNCCN2C(=O)c2cccc3ncccc23)cc1 (stereo not drawn)	–	4.068
Cn1ccc(C(=O)N2CCCC2c2[nH]ncc2C(N)=O)n1 (stereo not drawn)	–	3.652
O=C(NCC1CCCCC1)NC1CCCc2c1cnn2CCO (stereo not drawn)	38.6% and 33.33% and 56.01%	–
Cc1noc(C2CCCN(C(=O)c3ccc(N(C)C)nc3)C2)n1 (stereo not drawn)	–	8.423
O=C1NCC2=C1C(c1ccc(O)cc1)Nc1ccccc1N2 (stereo not drawn)	–	-23.23
Cc1nn(CC(C)C)c(N(C)C)c1CNCc1ccc2c(c1)OCO2	–	-0.9874
CN1C(=O)[C@H]2CC[C@@H]1CN(Cc1cccc(OCc3ccccn3)c1)C2	-14.17% and -8.272%	–
O=C(Cc1ccc(F)cc1)NCCNc1cc(N2CCCC2)cnn1	2.363% and 4.651%	–
CN1CCN(C[C@@H]2OC[C@H]3CN(CCc4ccccc4)CC[C@H]32)CC1.O=C(O)C(F)(F)F.O=C(O)C(F)(F)F.O=C(O)C(F)(F)F	–	9.359
CCC1CN(C(=O)c2cccnc2O)CCC(=O)N1Cc1ccccc1 (stereo not drawn)	-11.65% and -22.98%	–
O=C(C1CC1)N1CCc2nc(C3CCN(C(=O)C4CC4)C3)nc(O)c2C1 (stereo not drawn)	–	2.355
NC(=O)c1ccc(NC(=O)Cn2cc(I)cn2)cc1	84.67% and 86.35% and 89.46%	–

SMILES	Percent Effect (10 mM as filed; unlikely as a test dose)	Percent Effect [%]
COCc1cncc2c1CCN(C(=O)c1ccc(C#N)cc1)C2.O=C(O)C(F)(F)F	–	7.706
CCN1CCC(CNC(=O)Nc2cc(C)on2)C1 (stereo not drawn)	–	13.21
CNC(=O)CN1CCCC12CCN(C(=O)c1ccccc1F)CC2.O=C(O)C(F)(F)F	–	-2.189
CCOc1cc([C@H]2N[C@@H](c3nc(C)cs3)Cc3ccsc32)ccc1OC	–	5.89
CNC(=O)CN1CCC(c2cc(OC)cc(OC)c2)C1 (stereo not drawn)	–	-3.657
COc1ccc2cc(C3CN(C(=O)COC(C)C)CCO3)ccc2c1 (stereo not drawn)	38.96% and 58.61% and 49.31%	–
COc1ccc(-c2cnc(N(C)C)nc2C2CN(C(C)=O)CCO2)cc1 (stereo not drawn)	–	14.8
Cc1nc(CN2CCc3c(nc(C4CC4)n3C)C2)nc2ccccc12	-16.27% and -10.13%	–
CCOCC1c2c(cnn2C)CCN1C(=O)c1cc(C)on1.O=C(O)C(F)(F)F (stereo not drawn)	–	15.94
O=C(NCc1ccc2c(c1)OCO2)[C@H]1C=CCN1c1ncccn1	–	-8.12
CCCN1Cc2ccccc2CC1C(=O)NC (stereo not drawn)	–	-3.834
CCSCCNC(=O)c1cnc(-c2ccccc2)nc1O	–	2.095
CCn1cc(CN2CCCN(C(=O)c3ccccc3OC)CC2)cn1	–	5.544
Cc1ccc(-n2nnc(C(=O)NCC(F)(F)F)c2C2CC2)cc1	–	-7.493
Cc1nc(CN(C)Cc2cc3c(cc2OC(F)F)OCO3)cs1	-8.742% and -16.17%	–
Cc1cnn(C2CCCN(C(=O)Cc3ccc(C)s3)C2)c1 (stereo not drawn)	–	7.18
CC(C)NC(=O)C1CCN(c2nc3nc[nH]c(=O)c3s2)CC1	–	4.304
O=C(NCCc1ccccc1)N1CCC(C2OCCO2)CC1	28.36% and 65.96%	–
CN(C)CCNc1ccc(-c2nc(-c3ccccc3F)no2)cn1	80.1% and 68.27%	–
O=C(c1cn(-c2cccc(Cl)c2F)nn1)N1CCCSCC1	-42.82% and -45.17%	–

SMILES	Percent Effect (10 mM as filed; unlikely as a test dose)	Percent Effect [%]
Cc1nc(C)n(CC2CCCN(CCOc3ccccc3C#N)C2)n1 (stereo not drawn)	–	12.74
CC(=O)Nc1nc(C(=O)N2CCCCC2Cn2cc(C)cn2)cs1 (stereo not drawn)	–	-12.14
OCC1CCCN1c1cc(NCc2ccsc2)ncn1 (stereo not drawn)	–	11.95
CCN(CC)CCCNCc1cc2cc(C)cc(C)c2[nH]c1=O	–	11.75
CN(C)CCN1Cc2ncn(C)c2C(COCC(=O)N(C)C)C1 (stereo not drawn)	–	10.44
CCn1cc(NC(=O)NCC(c2cccc(OC)c2)N(C)C)cn1 (stereo not drawn)	18.25% and 14.26% and 26.58%	–
COc1ccnc(N2CCN(CC(=O)N3CCOC(C)C3)CC2)n1 (stereo not drawn)	–	-0.9874
O=C(CCCc1ccccn1)N1CCCC(n2cccn2)C1 (stereo not drawn)	–	0.2979
CSc1nnc(CNC(=O)Nc2ccccc2F)n1C	–	-0.259
CCN1CCN(c2ccc(CNC(=O)Cc3c(C)noc3C)cn2)CC1	–	9.727
CCCN(C(=O)c1cnccn1)c1nc2c(s1)CCc1c-2cnn1C	–	1.308
Cc1ccc2c(c1)CN(C(=O)c1cnc(C)cn1)C(CN(C)C)CO2.Cl (stereo not drawn)	–	-2.552
O=C(Cn1cnc2cc3c(cc21)OCCCO3)NC1CCCC1	34.04% and 26.95% and 25.51%	–
Cc1ccnc(NCCNC(=O)CCNC(=O)c2ccccc2F)c1	3.593% and 6.463%	–
COc1ccc(CC(=O)N2CCCC(n3cccn3)C2)cc1F (stereo not drawn)	–	5.192
Cn1c(-c2cc3n(n2)CCCN(CC(=O)O)C3)nc2ccccc21	91.97% and 88.48%	–
O=C(c1ccc(C2CCCO2)s1)N1CCOCC1 (stereo not drawn)	-24.05% and -11.59%	–
CCOc1ccc(C(=O)N2CCCC2c2cnn(C)c2)cn1 (stereo not drawn)	–	2.866
